# Experimental data published in publication PMC5540273 (PLoS ONE, 2017).
# Test system: WNK3
# Conditions: concentration: 1 μM,replicates: in singlicate; n = 1
# 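Further: KINOMEscan kinase panel screen.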
row,SMILES,%Inh [%]
1,COc1cc2nccc(Nc3ccc(Oc4ccccc4)cc3)c2cc1OC.Cl [GI261656],42
2,c1ccc(Oc2ccc(Nc3ccnc4ccc(-c5ccccn5)cc34)cc2)cc1 [GW407034],20
3,Cn1ccc2ncnc(Oc3ccc(NC(=O)Nc4cc(C(C)(C)C)on4)c(Cl)c3)c21,0
4,CS(=O)(=O)Nc1ccc(-c2ccnc3[nH]ccc23)cc1 [GSK993273],9
5,FC(F)(F)c1cc(Br)cc(Nc2nccc(-c3cnn4ncccc34)n2)c1 [GW810578],0
6,Cn1ccc2ncnc(Oc3ccc(NC(=O)Nc4cccc(C(F)(F)F)c4)c(F)c3)c21,0
7,CN(c1ccccc1CNc1nc(Nc2ccc3c(c2)CC(=O)N3)ncc1C(F)(F)F)S(C)(=O)=O,0
8,O=C1NCCc2[nH]c(-c3ccncc3)cc21,0
9,COc1cccc(CNC(=O)NC2CCN(c3ccnc(Nc4cc(OC)c(OC)c(OC)c4)n3)C2)c1 (centres unmarked) [GSK1379765],34
10,CC(C)c1nc(-c2cccc(NS(=O)(=O)c3ccccc3)c2)c(-c2ccnc(Nc3ccc4c(c3)CN(C)CC4)n2)s1 [GSK1649598],12
11,C[C@@H](Oc1cc(-n2cnc3ccc(-c4ccncc4)cc32)sc1C(N)=O)c1ccccc1Cl [GSK483724],79
12,Cc1ccc(C(=O)Nc2ccc(Oc3ccc4nc(NC(=O)C5CC5)cn4c3)c(F)c2)c(=O)n1-c1ccccc1,0
13,CN1CCN(CCCNc2nccc(-c3c(-c4ccc(F)cc4)nn4cc(C(N)=O)ccc34)n2)CC1 [GW622475],20
14,CS(=O)c1ccc(-c2coc3ccc(-c4n[nH]c(=O)o4)cc23)cc1 (centres unmarked),0
15,O=c1[nH]cc(-c2ccc(O)cc2)c2sc(-c3ccncc3)cc12 [GSK1033723],18
16,Cn1ccc2ncnc(Oc3ccc(NC(=O)Nc4cccc(C(F)(F)F)c4)c(Cl)c3)c21,0
17,Cc1ccc(Nc2ccnc(Nc3ccc4c(c3)CS(=O)(=O)C4)n2)cc1O.Cl [GW579362],33
18,Cc1ccn2nc(-c3ccc(F)cc3)c(-c3ccncc3)c2c1.Cl [GW457859],30
19,C[C@@H](Oc1cc(-n2cnc3cc(-c4ccncc4)ccc32)sc1C(N)=O)c1ccccc1Cl [GSK479719],90.2
20,Cc1ccc2c(-c3ccnc(Nc4ccc(C(F)(F)F)cc4)n3)cnn2n1 [GW819776],0
21,COc1cccc(C2=C(Nc3cccc(Cl)c3)C(=O)NC2=O)c1 [SB-341556],19
22,Cn1ccc2ncnc(Oc3ccc(NC(=O)Nc4cncc(C(F)(F)F)c4)c(Cl)c3)c21,0
23,O=C(Nc1ccccc1)c1cccc(Oc2ccc3nccn3n2)c1,8
24,O=C(Nc1cccc(C(F)(F)F)c1)c1cccc(Oc2ccc3nccn3n2)c1,26
25,Cn1cc(-c2cccc3c(N)c(C(N)=O)nnc23)cn1,0

# Test system: WNK4
# Conditions: concentration: 1 μM,replicates: in singlicate; n = 1
row,SMILES,%Inh [%]
1,CC(C(=O)NC1CCN(c2ccnc(Nc3ccc(F)cc3)n2)C1)c1ccc(Cl)cc1 (centres unmarked) [GSK1379713],0
2,CNC(=O)c1ccccc1Nc1nc(Nc2cccc(CS(C)(=O)=O)c2)ncc1C.O=CO [GSK1520489],29
3,COc1ccc(Nc2nccc(N3CCC(NC(=O)c4cccc(C#N)c4)C3)n2)cc1 (centres unmarked) [GSK1379730],0
4,CN1CCN(CCNc2nc3cc(Oc4ccc(NC(=O)Nc5cc(C(F)(F)F)ccc5F)cc4)ccc3[nH]2)CC1.Cl.Cl [GW768504],0
5,COc1cc(Nc2nccc(N3CCC(NC(=O)c4cccc(C#N)c4)C3)n2)cc(OC)c1OC (centres unmarked) [GSK1379751],39
6,CSc1nccc(-c2c(-c3ccc(F)cc3)ncn2CCCN2CCOCC2)n1.Cl [SB-217146],0
7,O=C(NCC1CC1)c1ccc(-c2cc(C(=O)NC3CC3)ccc2F)cc1 [GW810445],10
8,Cl.Cl.NC[C@H](CC1CCCCC1)NC(=O)c1ccc(-c2ccnc3[nH]ccc23)s1 [GSK1581428],7
9,Cc1cccc(-c2nc(Nc3ccncc3)c3sccc3n2)n1 [GW869641],17
10,CCNCC(Cc1ccccc1)NC(=O)c1cc(Br)c(-c2ccnc3[nH]ccc23)s1.Cl.Cl (centres unmarked) [GSK1383280],28
11,CC(C)S(=O)(=O)N1CCN(Cc2ccc3c(c2)nc(NC(=O)c2ccsc2)n3C[C@H](O)c2ccccc2)CC1 [GW635815],0
12,CN(c1cccc(CNc2nc(Nc3ccc4c(c3)CC(=O)N4)ncc2C(F)(F)F)c1)S(C)(=O)=O,0
13,COc1cc2nccc(Nc3ccc(Oc4ccccc4)cc3)c2cc1OC.Cl [GI261656],28
14,c1ccc(Oc2ccc(Nc3ccnc4ccc(-c5ccccn5)cc34)cc2)cc1 [GW407034],51
15,Cn1ccc2ncnc(Oc3ccc(NC(=O)Nc4cc(C(C)(C)C)on4)c(Cl)c3)c21,0
16,CS(=O)(=O)Nc1ccc(-c2ccnc3[nH]ccc23)cc1 [GSK993273],0
17,FC(F)(F)c1cc(Br)cc(Nc2nccc(-c3cnn4ncccc34)n2)c1 [GW810578],0
18,Cn1ccc2ncnc(Oc3ccc(NC(=O)Nc4cccc(C(F)(F)F)c4)c(F)c3)c21,7
19,CN(c1ccccc1CNc1nc(Nc2ccc3c(c2)CC(=O)N3)ncc1C(F)(F)F)S(C)(=O)=O,0

row,SMILES,%Inh [%]
1,O=C1NCCc2[nH]c(-c3ccncc3)cc21,22
2,COc1cccc(CNC(=O)NC2CCN(c3ccnc(Nc4cc(OC)c(OC)c(OC)c4)n3)C2)c1 (centres unmarked) [GSK1379765],43
3,CC(C)c1nc(-c2cccc(NS(=O)(=O)c3ccccc3)c2)c(-c2ccnc(Nc3ccc4c(c3)CN(C)CC4)n2)s1 [GSK1649598],0
4,C[C@@H](Oc1cc(-n2cnc3ccc(-c4ccncc4)cc32)sc1C(N)=O)c1ccccc1Cl [GSK483724],51
5,Cc1ccc(C(=O)Nc2ccc(Oc3ccc4nc(NC(=O)C5CC5)cn4c3)c(F)c2)c(=O)n1-c1ccccc1,0
6,CN1CCN(CCCNc2nccc(-c3c(-c4ccc(F)cc4)nn4cc(C(N)=O)ccc34)n2)CC1 [GW622475],14
7,CS(=O)c1ccc(-c2coc3ccc(-c4n[nH]c(=O)o4)cc23)cc1 (centres unmarked),0
8,O=c1[nH]cc(-c2ccc(O)cc2)c2sc(-c3ccncc3)cc12 [GSK1033723],10
9,Cn1ccc2ncnc(Oc3ccc(NC(=O)Nc4cccc(C(F)(F)F)c4)c(Cl)c3)c21,0
10,Cc1ccc(Nc2ccnc(Nc3ccc4c(c3)CS(=O)(=O)C4)n2)cc1O.Cl [GW579362],9
11,Cc1ccn2nc(-c3ccc(F)cc3)c(-c3ccncc3)c2c1.Cl [GW457859],55
12,C[C@@H](Oc1cc(-n2cnc3cc(-c4ccncc4)ccc32)sc1C(N)=O)c1ccccc1Cl [GSK479719],2
13,Cc1ccc2c(-c3ccnc(Nc4ccc(C(F)(F)F)cc4)n3)cnn2n1 [GW819776],0
14,COc1cccc(C2=C(Nc3cccc(Cl)c3)C(=O)NC2=O)c1 [SB-341556],0
15,Cn1ccc2ncnc(Oc3ccc(NC(=O)Nc4cncc(C(F)(F)F)c4)c(Cl)c3)c21,0
16,O=C(Nc1ccccc1)c1cccc(Oc2ccc3nccn3n2)c1,36
17,O=C(Nc1cccc(C(F)(F)F)c1)c1cccc(Oc2ccc3nccn3n2)c1,15
18,Cn1cc(-c2cccc3c(N)c(C(N)=O)nnc23)cn1,0
